The panel holds about 83,000 compounds, 20% with a hit somewhere; the sample as a whole holds those more often.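 Interpretation: 100, growth as untreated; towards 0, rising growth inhibition; 0, no net growth; 0 to -100, cell death. Compounds scoring below 10 were considered active.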 Values without a mark were called inactive. Active and inactive are the calls of the source.

Experimental findings from PubChem BioAssay (NCI) are described below.

Among the test systems are NCI-H23 lung; NCI-H226 lung; NCI-H322M lung; HOP-62 NSCLC; NCI-H460 lung; HOP-92 NSCLC; NCI-H522 lung; A549/ATCC NSCLC; 786-0 renal; COLO 205 colon; DU-145 prostate; K-562 leukemia; MALME-3M melanoma; MDA-MB-231 breast; RXF 393 renal; SF-268 CNS; SF-295 CNS; SF-539 CNS; UACC-257 melanoma; M14 melanoma.
Holding throughout (test): NCI-60 one-dose screen, 48 h (100 = growth as untreated, 0 = no growth, -100 = all killed)
Holding throughout (details): 10 µM unless noted

Turning to `NC(=O)CNc1ccc([As]=[As]c2ccc(NCC(N)=O)cc2)cc1` (stereo not given), the growth with NCI-H23 lung is 62.2%; in the assay with NCI-H226 lung, 49.4%; in the assay on NCI-H322M lung, 83.5%; with HOP-62 NSCLC, 94%; with NCI-H460 lung, 83.2%; in the assay on HOP-92 NSCLC it was 63.6%. Also, the growth in the assay with NCI-H522 lung was 2.53% (active); with A549/ATCC NSCLC it was 81%; in the assay on 786-0 renal, 29.7%; with COLO 205 colon, 76.8%; in the assay on DU-145 prostate, 60.3%; in the assay with K-562 leukemia, 19%. Further, the growth with MALME-3M melanoma is 47.2%; in the assay on MDA-MB-231 breast it was 30%; with RXF 393 renal, 32.1%; in the assay on SF-268 CNS it was 24.6%; in the assay on SF-295 CNS it was 94%; with SF-539 CNS, 0.244% (active). In addition, the growth in the assay with UACC-257 melanoma was 37.2%; in the assay with M14 melanoma, 57.7%.
Regarding `CCOP(=O)(Nc1ccc2c(c1)/C(=N/NC(N)=S)c1ccccc1-2)OCC`, the growth in the assay on NCI-H23 lung is 99%; with NCI-H226 lung it was 97.6%; in the assay on NCI-H322M lung it was 132%; in the assay with HOP-62 NSCLC, 117%; in the assay on NCI-H460 lung, 104%; with HOP-92 NSCLC, 96.1%. Further, the growth is 95.4% in the assay on NCI-H522 lung; 99.5% with A549/ATCC NSCLC; 104% with 786-0 renal; 96.3% with COLO 205 colon; 102% with DU-145 prostate; 103% with K-562 leukemia. Also, the growth in the assay on MALME-3M melanoma is 139%; with MDA-MB-231 breast it was 59.7%; with RXF 393 renal it was 90.1%; with SF-268 CNS, 98%; in the assay with SF-295 CNS, 116%; with SF-539 CNS, 84.7%. Further, the growth in the assay on UACC-257 melanoma was 113%; in the assay with M14 melanoma it was 108%.
With `COC(=O)[C@@H](C)C[C@H](Cc1ccccc1)NC(=O)c1csc([C@@H](C[C@H](C(C)C)N(C)C(=O)[C@@H](NC(=O)[C@H]2CCCCN2C)C(C)C)OC(C)=O)n1`, the growth in the assay on NCI-H23 lung was 23.7%; in the assay with NCI-H226 lung, 32.4%; in the assay on NCI-H322M lung, 46.8%; in the assay with HOP-62 NSCLC it was 0.881% (active); with NCI-H460 lung it was 2.4% (active); in the assay on HOP-92 NSCLC it was -13.5% (active). The growth was -31.7% (active) in the assay with NCI-H522 lung; 14% in the assay with A549/ATCC NSCLC; 4.12% (active) in the assay with 786-0 renal; -69.9% (active) with COLO 205 colon; 10.3% with DU-145 prostate; 1.46% (active) in the assay with K-562 leukemia. Besides, the growth in the assay on MALME-3M melanoma was 51.5%; in the assay on MDA-MB-231 breast it was 1.38% (active); in the assay on RXF 393 renal it was 75.3%; in the assay on SF-268 CNS it was 17.1%; in the assay on SF-295 CNS, -2.48% (active); in the assay with SF-539 CNS, -23% (active). Moreover, the growth is 41.7% in the assay with UACC-257 melanoma and -32.1% (active) with M14 melanoma.
In the case of `CC(=O)O[C@H](C[C@H](C(C)C)N(C)C(=O)[C@@H](NC(=O)[C@H]1CCCN1C)C(C)C)c1nc(C(=O)N[C@@H](Cc2ccccc2)C[C@H](C)C(=O)O)c(C)s1`, the growth was 30.3% with NCI-H23 lung; 54.8% in the assay with NCI-H226 lung; 52% in the assay with NCI-H322M lung; 29.7% in the assay on HOP-62 NSCLC; 5.67% (active) with NCI-H460 lung; 16.5% with HOP-92 NSCLC. In addition, the growth was -24.7% (active) in the assay with NCI-H522 lung; 13.3% in the assay with A549/ATCC NSCLC; 22.4% in the assay on 786-0 renal; -63.2% (active) in the assay on COLO 205 colon; 15.3% in the assay on DU-145 prostate; 9.54% (active) in the assay with K-562 leukemia. In addition, the growth in the assay on MALME-3M melanoma is 53.9%; in the assay on MDA-MB-231 breast it was 15.1%; in the assay with RXF 393 renal, 61.6%; in the assay on SF-268 CNS it was 29.9%; in the assay on SF-295 CNS, 11%; in the assay on SF-539 CNS, -3.18% (active). In addition, the values for the growth in the assay on UACC-257 melanoma and in the assay with M14 melanoma were 38.2% and 4.87% (active), respectively.
On to `N#Cc1c(Br)n(C2OC(CO)C(O)C2O)c2ncnc(N)c12` (stereo not given), for which the growth in the assay on NCI-H23 lung was 74.4%; with NCI-H226 lung, 135%; in the assay on NCI-H322M lung it was 81%; in the assay with HOP-62 NSCLC, 101%; in the assay on NCI-H460 lung, 34%; in the assay on HOP-92 NSCLC it was 52.7%. For the same molecule, the growth was 60.5% with NCI-H522 lung; 13.4% with A549/ATCC NSCLC; 89.1% in the assay with 786-0 renal; 18.2% in the assay on COLO 205 colon; 17.8% with DU-145 prostate; 20.8% in the assay with K-562 leukemia. Further, the growth in the assay with MALME-3M melanoma was 108%; in the assay on MDA-MB-231 breast it was 97.1%; in the assay on RXF 393 renal it was 13.8%; in the assay with SF-268 CNS it was 55%; in the assay on SF-295 CNS it was 87.5%; with SF-539 CNS, 102%. Also, the growth with UACC-257 melanoma is 80.3%; in the assay on M14 melanoma it was 60%.
`O=C(N/N=C\c1ccc(N(CCCl)CCCl)cc1Cl)c1cccnc1`: the growth in the assay with NCI-H23 lung is 70.5%; in the assay on NCI-H226 lung it was -48.5% (active); in the assay on NCI-H322M lung it was 133%; in the assay with HOP-62 NSCLC, 72.2%; with NCI-H460 lung it was 7.56% (active); in the assay on HOP-92 NSCLC it was 74.3%. Further, the growth in the assay on NCI-H522 lung was 116%; in the assay on A549/ATCC NSCLC, 60.4%; in the assay on 786-0 renal it was 66.9%; with COLO 205 colon, 83%; in the assay on DU-145 prostate, 94.4%; in the assay on K-562 leukemia, 82%. Besides, the growth in the assay on MALME-3M melanoma was 116%; with MDA-MB-231 breast, 85%; with RXF 393 renal it was 82.8%; with SF-268 CNS, 99.1%; in the assay on SF-295 CNS, 59.6%; with SF-539 CNS, 95.3%. For the same molecule, the growth was -10.9% (active) in the assay on UACC-257 melanoma and 98% with M14 melanoma.
In the case of `COc1ccc(/C=C\c2cc(OC)c(OC)c(OC)c2)cc1NS(=O)(=O)c1ccc(Cl)cc1`, the growth in the assay on NCI-H23 lung was 75.3%; in the assay on NCI-H226 lung it was 70.9%; with NCI-H322M lung, 73.1%; in the assay with HOP-62 NSCLC it was 83.9%; in the assay with NCI-H460 lung, 84.1%; in the assay on HOP-92 NSCLC, 37%. Also, the growth was 25.9% in the assay with NCI-H522 lung; 58.9% in the assay on A549/ATCC NSCLC; 78% in the assay with 786-0 renal; 73.6% in the assay on COLO 205 colon; 94% with DU-145 prostate; 36.8% in the assay with K-562 leukemia. The growth with MALME-3M melanoma was 59.5%; in the assay on MDA-MB-231 breast, 66%; in the assay with RXF 393 renal it was 65.8%; with SF-268 CNS, 79.4%; with SF-295 CNS, 69.3%; in the assay on SF-539 CNS it was 82.6%. In addition, the growth is 69% in the assay with UACC-257 melanoma and 62.4% with M14 melanoma.
